The values below come from PubChem BioAssay (NCATS).

Test [1] concerns the target Glutaminase kidney isoform, mitochondrial (Homo sapiens) (UniProt O94925). Nature of the test: qHTS for Inhibitors of Glutaminase (GLS): LOPAC Validation (AID 624146). Note: nearly all actives have a fitted effect of over 60% in size. Note: potency is the fitted concentration of half-maximal effect. A digest of the protocol:
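Assay buffer: 45 mM KH2PO4 pH 8.2, 0.02% Tween-20. hKGA acts on L-glutamine (1 mM solution added); product glutamate is reported by an oxidase/peroxidase Amplex Red coupling, with fluorescence taken at baseline and 30 min.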

A short description of test [2]: qHTS of Trypanosoma Brucei Inhibitors: LOPAC Validation (AID 624147). Note: 0% is about no effect. In outline: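 Screened from lowest to highest concentration, compounds were pinned into TbPYK/substrate mixtures, and ADP (130 uM final) was added. Plates sat at room temperature for 45 min prior to Kinase-Glo Plus detection by luminescence.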
A general note: Quantitative high-throughput screening tests each substance at several concentrations.

Test [3] is described as follows: qHTS of Nrf2 Activators: LOPAC Validation (AID 624149). Note: 0% is about no effect. A digest of the protocol: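 AREc32_Fluc cells, 1000/well in OPTI-MEM with 5% FBS, grown overnight, then exposed to compounds for 24 hr at 37 deg C, 5% CO2. ARE-driven firefly luciferase read by Steady-Glo luminescence after 30 min at RT.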
A short description of test [4]: HTS Assay for Allosteric Antagonists of the Human D2 Dopamine Receptor: Hit Validation in HTRF (AID 624455). Note: potency is the fitted concentration of half-maximal effect.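 Note: stable D1 dopamine receptor cell line scored for blocking the D1 response.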 In outline:
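Hit validation in cells stably expressing the D1 dopamine receptor, run in HTRF format. Compounds were tested for their ability to inhibit the D1-mediated response.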

The target in test [5] is Glucagon-like peptide 1 receptor (Homo sapiens) (UniProt P43220). As to the kind of experiment: qHTS of GLP-1 Receptor Agonists: LOPAC Validation (AID 624148).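 Note: luminescence from a luciferase reporter switched on by cAMP; 0% is about no effect; higher luminescence signal means agonism.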 A digest of the protocol: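 Agonism scored as increased luciferase luminescence driven by cAMP in HEK293 clones carrying GLP-1R. Cells settled 12 hours, received compound for 4-6 hr at 37 deg C, 5% CO2, and were read after 12 min detection reagent at RT.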

The nature of test [6]: qHTS assay for small molecule activators of the p53 signaling pathway (AID 651743; active = well fitted activation curve with a large enough effect in the signal ratio, not every such curve was filed as active; the % refers to the signal ratio; note: series mostly up to about 92 µM; % of control where 0% means no effect). The following applies: HCT-116 p53RE-bla, beta-lactamase FRET ratio, 16 h; hits give high values. In outline: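 Read-out is fluorescence intensity from the LiveBLAzer B/G FRET substrate, added for 2 hours at room temperature after HCT-116 p53RE-bla cells had been incubated with compounds for 16 hours at 37 C.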

A short description of test [7]: qHTS assay for small molecule activators of the nuclear factor-kappa B (NF-kB) signaling pathway (AID 651749; active = well fitted activation curve with a large enough effect in the signal ratio; the % refers to the signal ratio; note: series mostly up to about 77 µM; % of control where 0% means no effect). The following applies: NF-kB-bla ME-180 cells, beta-lactamase FRET ratio, 16 h; hits give high values. A digest of the protocol:
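Readout: beta-lactamase reporter driven by an NF-kB response element, detected fluorescently as loss of FRET. Cells were the ME-180 line, treated 16 hr at 37C with pin-transferred compound.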

A short description of test [8]: qHTS assay for environmental chemicals that activate the Aryl hydrocarbon Receptor (AhR) signaling pathway (AID 651777). Note: % of control where 0% means no effect; nearly all actives have a fitted effect of over 15% in size. As to conditions: 1A2-DRE human hepatoma cells, luciferase, 24 h; hits give high values. A digest of the protocol:
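Following a 24 hr incubation with test chemicals at 37 C and 5% CO2, 1A2-DRE human hepatoma cells received One-Glo reagent; after 30 min at room temperature, luciferase output reflected CYP1A2 induction via AhR.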

Test [9] addresses Peroxisome proliferator-activated receptor alpha (Homo sapiens) (UniProt Q07869). Nature of the test: qHTS assay for small molecule agonists of the peroxisome proliferator-activated receptor alpha (PPARalpha) signaling pathway (AID 651778). Note: % of control where 0% means no effect. The following applies: PathHunter PPARalpha complementation, chemiluminescence, 6 h; max response: hits give high values. In outline:
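Chemiluminescence from complemented enzyme reported PPARalpha activation in cells after 6 hr of compound treatment at 37 C. The detection reagent was incubated for 60 min at room temperature, and compounds were scored as agonists.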

Test [10] concerns the target Tumor susceptibility gene 101 protein (Homo sapiens) (UniProt Q99816). Nature of the test: qHTS Assay for Iinhibitors of HIV-1 Budding by Blocking the Interaction of PTAP/TSG101: Hit Validation (AID 651600). Note: % is set by controls: 0 for no effect and ±100 for the full control effect; nearly all actives have a fitted effect of over 70% in size. A digest of the protocol:
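Fluorescence polarization binding assay: Tsg101 binding domain (10 uM) mixed with compounds and FITC-labeled PTAP peptide (50 nM) in HEPES pH 7.5, 0.15 M NaCl, 0.01% Tween 20, EDTA, TCEP; 20 min at r.t.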

Values without a mark were called inactive. Results filed as inconclusive are left out. The source made the active and inactive calls. Unless noted, calls come from the whole dose curve; as a rule, active = well fitted curve in the direction sought with a large enough effect; inconclusive = small, poorly fitted or top-dose-only effect, or another doubt; inactive = no such curve, though single readings can be large; an effect the other way counts as inactive or inconclusive.

Sequence of Glucagon-like peptide 1 receptor (Homo sapiens) (P43220 whole entry, looked up): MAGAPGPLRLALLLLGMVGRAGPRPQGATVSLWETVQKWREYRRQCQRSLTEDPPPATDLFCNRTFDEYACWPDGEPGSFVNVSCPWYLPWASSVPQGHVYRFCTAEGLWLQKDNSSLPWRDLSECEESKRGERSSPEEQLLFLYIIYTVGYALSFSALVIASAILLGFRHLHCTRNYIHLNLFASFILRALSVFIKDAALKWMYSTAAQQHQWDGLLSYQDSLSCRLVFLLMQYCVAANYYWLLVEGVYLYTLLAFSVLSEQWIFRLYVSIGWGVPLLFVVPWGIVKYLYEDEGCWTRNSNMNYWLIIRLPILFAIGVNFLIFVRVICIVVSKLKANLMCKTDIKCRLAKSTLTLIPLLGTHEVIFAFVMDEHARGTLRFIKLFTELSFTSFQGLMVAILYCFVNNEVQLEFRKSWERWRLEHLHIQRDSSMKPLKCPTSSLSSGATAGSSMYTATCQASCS
Sequence of Glutaminase kidney isoform, mitochondrial (Homo sapiens) (O94925 whole entry, looked up, canonical isoform): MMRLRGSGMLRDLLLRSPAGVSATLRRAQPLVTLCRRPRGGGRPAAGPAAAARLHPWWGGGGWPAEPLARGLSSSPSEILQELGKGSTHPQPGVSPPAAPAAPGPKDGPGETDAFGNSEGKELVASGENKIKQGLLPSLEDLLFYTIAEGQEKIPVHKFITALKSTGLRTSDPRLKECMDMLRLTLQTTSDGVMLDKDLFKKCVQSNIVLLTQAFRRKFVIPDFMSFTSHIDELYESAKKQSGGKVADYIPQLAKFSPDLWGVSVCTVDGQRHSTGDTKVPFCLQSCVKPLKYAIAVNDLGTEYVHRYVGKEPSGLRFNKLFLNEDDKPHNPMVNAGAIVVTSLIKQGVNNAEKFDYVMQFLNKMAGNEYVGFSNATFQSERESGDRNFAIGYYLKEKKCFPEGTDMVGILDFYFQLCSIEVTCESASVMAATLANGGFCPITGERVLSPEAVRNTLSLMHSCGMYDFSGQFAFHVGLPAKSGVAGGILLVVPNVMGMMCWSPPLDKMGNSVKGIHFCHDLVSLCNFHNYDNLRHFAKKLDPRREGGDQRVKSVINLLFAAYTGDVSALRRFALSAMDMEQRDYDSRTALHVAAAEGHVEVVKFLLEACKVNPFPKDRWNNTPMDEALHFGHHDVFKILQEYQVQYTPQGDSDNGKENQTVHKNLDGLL
Sequence of Tumor susceptibility gene 101 protein (Homo sapiens) (Q99816 whole entry, looked up, the tested form may be a part): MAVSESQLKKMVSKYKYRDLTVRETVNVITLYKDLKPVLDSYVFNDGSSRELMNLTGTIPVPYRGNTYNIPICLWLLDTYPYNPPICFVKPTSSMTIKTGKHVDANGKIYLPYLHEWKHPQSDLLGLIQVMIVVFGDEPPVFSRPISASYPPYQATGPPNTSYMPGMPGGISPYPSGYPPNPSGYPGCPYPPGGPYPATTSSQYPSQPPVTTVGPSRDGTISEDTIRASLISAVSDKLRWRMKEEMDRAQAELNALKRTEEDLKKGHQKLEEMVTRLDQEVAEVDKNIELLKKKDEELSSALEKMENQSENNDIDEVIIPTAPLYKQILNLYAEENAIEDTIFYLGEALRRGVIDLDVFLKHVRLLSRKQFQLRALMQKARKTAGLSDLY
Sequence of Peroxisome proliferator-activated receptor alpha (Homo sapiens) (Q07869 whole entry, looked up): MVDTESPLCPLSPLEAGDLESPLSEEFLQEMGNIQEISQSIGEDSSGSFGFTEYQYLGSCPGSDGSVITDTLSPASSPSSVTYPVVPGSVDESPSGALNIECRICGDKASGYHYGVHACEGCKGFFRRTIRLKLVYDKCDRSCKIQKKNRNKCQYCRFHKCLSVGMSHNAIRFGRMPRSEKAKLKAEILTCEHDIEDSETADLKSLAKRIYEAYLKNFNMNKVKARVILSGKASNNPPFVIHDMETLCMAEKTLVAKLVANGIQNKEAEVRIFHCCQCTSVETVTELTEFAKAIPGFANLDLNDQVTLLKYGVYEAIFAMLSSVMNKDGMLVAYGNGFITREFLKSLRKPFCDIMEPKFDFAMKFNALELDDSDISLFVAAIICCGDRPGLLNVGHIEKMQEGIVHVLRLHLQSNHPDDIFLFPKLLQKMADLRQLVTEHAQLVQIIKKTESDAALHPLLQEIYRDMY

`C[C@]12C=CC(=O)C=C1CC[C@@H]1C2=CC[C@]2(C)[C@@H](C(=O)CN3CCN(c4cc(N5CCCC5)nc(N5CCCC5)n4)CC3)CC[C@@H]12`: the Potency result in [1], in test [2], in [3] and in [4] was “inactive” in each case.

Regarding `N#Cc1cc([N+](=O)[O-])c2sc(C(N)=O)[n+]([O-])c2c1`, the Potency result in [2], in test [5], in test [3] and in test [4] was “inactive” in each case.

On to `NC(Cc1cccc(-c2ccccc2CP(=O)(O)O)c1)C(=O)O` (stereo not given), for which the Potency entry in [2], in test [5], in test [3] and in test [4] was “inactive” each time.

Regarding `O=c1ccc2c(OCCCCc3ccccc3)c3ccoc3cc2o1`, the Potency result in test [2], in test [5], in test [3] and in [4] was “inactive” each time.

For `C[C@](Cc1ccc(O)c(O)c1)(NN)C(=O)O`, the Potency in test [1] was 1.58 µM (active). In addition, the Potency result in test [5] and in test [3] was “inactive” throughout.

`COc1ccc(-c2cc3ncc(C)n3c(Nc3ncccc3C(N)=O)n2)cc1OC`: the Potency entry in test [2], in [5], in test [3] and in test [4] was “inactive” each time.

For the molecule `NC1(C(=O)O)CC1`, the Potency entry in [2], in [5], in [3] and in [4] was “inactive” in each case.

For the molecule `CN1CCc2cc(Cl)c(O)cc2[C@@H](c2ccccc2)C1`, the Potency result in test [2], in test [5] and in [3] was “inactive” each time.

`Brc1c(Br)c(Br)c2[nH]cnc2c1Br`: the Potency entry in [1], in test [2], in test [3] and in test [4] was “inactive” each time.

Turning to `c1ccc(C(NCc2cccnc2)(c2ccccc2)c2ccccc2)cc1`, the Potency result in test [2], in test [3] and in [4] was “inactive” in each case.

Turning to `O=C(O)/C=C/c1ccc(O)c(O)c1`, the Potency in test [1] is 2 µM (active). Besides, the Potency entry in test [5], in [3] and in test [4] was “inactive” each time.

`CC(C)NCC(O)COc1ccc(CC(N)=O)cc1` (stereo not given): the Potency result in test [1], in [5] and in test [3] was “inactive” in each case.

`CN1Cc2sccc2C(c2ccc(O)c(O)c2)C1` (stereo not given): the Potency entry in test [2], in test [5] and in [3] was “inactive” each time. The Potency in test [4] is 16.4 nM (active).

Consider `CCCCCCN(CCCCCC)C(=O)Cc1c(-c2ccc(F)cc2)[nH]c2ccccc12`, for which the Potency result in [2], in [5], in [3] and in test [4] was “inactive” throughout.

As for `CNCCc1cnc(CCC(c2ccccc2)c2ccccc2)[nH]1`, the Potency result in test [2], in [5], in [3] and in [4] was “inactive” throughout.

Take `CCCCCCCC/C=C\CCCCCCCC(=O)NCCc1ccc(O)c(O)c1`: the Potency entry in [2], in test [5] and in test [3] was “inactive” each time. The Potency in test [4] was 651 nM (active).

For `Cn1cc(C(F)(F)F)nc1-c1ccc(OCC(O)CNCCOc2ccc(O)c(C(N)=O)c2)cc1` (stereo not given), the Potency result in test [2], in test [5], in [3] and in test [4] was “inactive” each time.

Regarding `CN(C)CCC(c1ccc(Br)cc1)c1ccccn1` (stereo not given), the Potency result in test [2], in [5], in test [3] and in test [4] was “inactive” each time.

Consider `O=c1oc(Cl)c(Cl)c2ccccc12`, for which the Potency result in [1], in [2] and in test [4] was “inactive” throughout.

For `Cn1cc(C(=O)OCC2CCN(CCNS(C)(=O)=O)CC2)c2ccccc21`, the Potency entry in [1], in [2], in [3] and in test [4] was “inactive” in each case.

Take `O=C(O)C1=CCCN(CCON=C(c2ccccc2)c2ccccc2)C1`: the Potency result in test [1], in [2], in [3] and in test [4] was “inactive” each time.

With `CC(C)NC[C@H](O)COc1cccc2ccccc12`, the Potency entry in [1], in [5], in test [3] and in test [4] was “inactive” in each case.

Consider `C[C@H](O)C(=O)C1=Nc2c(nc(N)[nH]c2=O)NC1`, for which the Potency result in [2], in test [3] and in test [4] was “inactive” in each case.

Regarding `NCCNS(=O)(=O)c1cccc2c(Cl)cccc12`, the Potency entry in test [1], in [2], in test [3] and in [4] was “inactive” throughout.

In the case of `CC[n+]1c(/C=C/C=C2/N(C)c3ccccc3C2(C)C)sc2ccccc21`, in test [1], the Potency is 11.2 µM (active). The Potency entry in test [3] and in test [4] was “inactive” throughout.

In the case of `CN1CC(O)C(O)C(O)C1CO` (stereo not given), the Potency result in [1], in test [2], in test [3] and in test [4] was “inactive” in each case.

As to `CC1=C(/C=C/C(C)=C/C=C/C(C)=C\C(=O)O)C(C)(C)CCC1`, the Potency entry in test [2], in test [5], in test [3] and in [4] was “inactive” each time. Besides, the activation in test [6] is -4.89%; in test [7], -1.8%; in [8] it was 6.61%. In test [9], the max response is 0.529%.

In the case of `COc1cc([C@@H]2c3cc4c(cc3[C@H](O)C3COC(=O)[C@@H]32)OCO4)cc(OC)c1OC` (stereo not given in full), the Potency result in [5], in test [3] and in test [4] was “inactive” throughout.

With `NCC(O)C1CCCCCCC1` (stereo not given), the Potency result in test [2], in test [5], in [3] and in [4] was “inactive” in each case.

In the case of `COC(=O)[C@H](NC(=O)c1cc(-c2ccccc2)nc2ccccc12)c1ccccc1`, the Potency entry in test [2], in test [3] and in test [4] was “inactive” in each case.

As for `COc1cc(CNC(=O)CCCCCCC(C)C)ccc1O`, in test [1], the Potency was 3.16 µM (active). Moreover, the Potency entry in test [2], in test [3] and in test [4] was “inactive” in each case.

Turning to `O=c1cc(-c2ccccc2)[nH]c2nc(Cl)ccc12`, the Potency entry in test [2], in [3] and in test [4] was “inactive” throughout.

Consider `C[C@@H](NCCc1ccc(O)cc1)[C@@H](O)c1ccc(O)cc1`, for which the Potency result in test [2], in test [3] and in test [4] was “inactive” each time.

Regarding `C=CCN1CCc2cc(O)c(O)cc2C(c2ccccc2)C1` (stereo not given), the Potency result in test [1], in test [2] and in test [3] was “inactive” each time.

Consider `Cc1cc(Cn2cnc3c2C[C@@H](C(=O)O)N(C(=O)C(c2ccccc2)c2ccccc2)C3)ccc1N`, for which the Potency entry in [2], in test [3] and in test [4] was “inactive” throughout.

As to `CN1CCCC1CCOC(C)(c1ccccc1)c1ccc(Cl)cc1` (stereo not given), the Potency result in test [2], in test [5], in test [3] and in test [4] was “inactive” each time. In addition, the molecule was called inactive in [10].

For the molecule `CC1CCN(CC[C@H]2CCCN2S(=O)(=O)c2cccc(O)c2)CC1`, the Potency entry in [2], in [5], in test [3] and in test [4] was “inactive” each time.
